Experimental data from the supplement of paper PMC12645437, “Orthogonal IMiD-Degron Pairs Induce Selective Protein Degradation in Cells” (ACS Chemical Biology, 2025).
The full ranking holds about 8,300 sequences; the median of “log2 fold change of degron read counts, EGFP-low vs EGFP+ sorted cells (limma voom), compound-induced degradation” is about -1.1, and the highest 2% start at about 3.2. What follows is part of a selection rich in the highest values, with near analogues and random picks from the rest.

T1: CRBN, Q96SW2
T1 chain: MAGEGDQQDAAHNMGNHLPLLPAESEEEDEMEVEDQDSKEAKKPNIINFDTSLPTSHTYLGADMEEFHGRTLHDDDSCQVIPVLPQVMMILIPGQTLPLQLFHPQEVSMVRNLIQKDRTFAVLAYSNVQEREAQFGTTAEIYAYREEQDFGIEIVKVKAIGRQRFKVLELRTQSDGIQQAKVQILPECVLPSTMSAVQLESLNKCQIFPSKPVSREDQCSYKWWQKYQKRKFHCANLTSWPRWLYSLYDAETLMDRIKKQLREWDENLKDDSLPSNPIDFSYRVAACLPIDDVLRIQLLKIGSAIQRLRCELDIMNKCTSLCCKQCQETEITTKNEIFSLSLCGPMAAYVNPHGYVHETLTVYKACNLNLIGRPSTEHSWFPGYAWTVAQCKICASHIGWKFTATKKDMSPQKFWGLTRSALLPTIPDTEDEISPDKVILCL

B1: 46F_47C_49E_50I_52G_53A_54D_55F_67L_, Q9UKT9 (peptide)
chain: FCCEICGADFTQKGNLLRHIKL
B2: 46F_47C_49E_50Q_52G_53A_54P_55F_67L_, Q9UKT9 (peptide)
chain: FCCEQCGAPFTQKGNLLRHIKL
B3: 46F_47S_49E_50I_52G_53A_54D_55F_67L_, Q9UKT9 (peptide)
chain: FSCEICGADFTQKGNLLRHIKL
B4: 46F_47S_49E_50I_52G_53A_54P_55F_67L_, Q9UKT9 (peptide)
chain: FSCEICGAPFTQKGNLLRHIKL
B5: 46F_47C_49E_50I_52G_53A_54P_55F_67L_, Q9UKT9 (peptide)
chain: FCCEICGAPFTQKGNLLRHIKL
B6: 46F_47H_49N_50Q_52G_53R_54V_55F_67L_, Q9UKT9 (peptide)
chain: FHCNQCGRVFTQKGNLLRHIKL
B7: 46F_47T_49P_50Q_52G_53A_54A_55F_67L_, Q9UKT9 (peptide)
chain: FTCPQCGAAFTQKGNLLRHIKL
B8: 46F_47R_49E_50V_52G_53A_54M_55F_67L_, Q9UKT9 (peptide)
chain: FRCEVCGAMFTQKGNLLRHIKL
B9: 46F_47L_49D_50I_52G_53A_54K_55F_67L_, Q9UKT9 (peptide)
chain: FLCDICGAKFTQKGNLLRHIKL
B10: 46F_47I_49D_50I_52G_53A_54K_55F_67L_, Q9UKT9 (peptide)
chain: FICDICGAKFTQKGNLLRHIKL
B11: 46F_47Y_49D_50I_52G_53A_54K_55F_67L_, Q9UKT9 (peptide)
chain: FYCDICGAKFTQKGNLLRHIKL
B12: 46F_47N_49D_50I_52G_53A_54K_55F_67L_, Q9UKT9 (peptide)
chain: FNCDICGAKFTQKGNLLRHIKL
B13: 46F_47Q_49D_50I_52G_53A_54K_55F_67L_, Q9UKT9 (peptide)
chain: FQCDICGAKFTQKGNLLRHIKL
B14: 46F_47F_49D_50I_52G_53A_54K_55F_67L_, Q9UKT9 (peptide)
chain: FFCDICGAKFTQKGNLLRHIKL
B15: 46F_47E_49D_50I_52G_53A_54K_55F_67L_, Q9UKT9 (peptide)
chain: FECDICGAKFTQKGNLLRHIKL
B16: 46F_47K_49D_50I_52G_53A_54K_55F_67L_, Q9UKT9 (peptide)
chain: FKCDICGAKFTQKGNLLRHIKL
B17: 46F_47W_49D_50I_52G_53A_54K_55F_67L_, Q9UKT9 (peptide)
chain: FWCDICGAKFTQKGNLLRHIKL
B18: 46F_47C_49D_50I_52G_53A_54K_55F_67L_, Q9UKT9 (peptide)
chain: FCCDICGAKFTQKGNLLRHIKL
B19: 46F_47M_49D_50I_52G_53A_54K_55F_67L_, Q9UKT9 (peptide)
chain: FMCDICGAKFTQKGNLLRHIKL
B20: 46F_47T_49D_50I_52G_53A_54K_55F_67L_, Q9UKT9 (peptide)
chain: FTCDICGAKFTQKGNLLRHIKL

Target: T1, CRBN, Q96SW2
Test: log2 fold change of degron read counts, EGFP-low vs EGFP+ sorted cells (limma voom), compound-induced degradation; higher = more compound-induced degradation of the degron-EGFP fusion; degrons are variants of IKZF1/3 zinc finger 2; compound dose not given here
Conditions: Jurkat, 18 h
[1] = compound: compound 19 (5-tert-butyl-thalidomide)
[2] = compound: compound 22 (5-morpholino-thalidomide)
[3] = compound: compound 33 (diphenyl IMiD analogue)
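Further: pooled lentiviral library of zinc finger degron-EGFP fusions in mCherry-positive Jurkat cells, FACS-sorted after compound exposure, with degron abundance counted by next-generation sequencing.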

| Sequence | log2 fold change of degron read counts [1] | log2 fold change of degron read counts [2] | log2 fold change of degron read counts [3] | log2 fold change of degron read counts (compound: thalidomide) |
| --- | --- | --- | --- | --- |
| B1 | 0.103 | -0.401 | 0.273 | -0.00478 |
| B2 | -0.706 | -2.38 | -1.75 | -1.28 |
| B3 | 0.281 | -0.67 | -0.225 | -0.832 |
| B4 | 3.54 | 2.69 | 1.29 | 1.99 |
| B5 | 3.63 | 2.99 | 1.57 | 2.05 |
| B6 | -1.76 | -2.76 | -1.72 | -1.87 |
| B7 | -0.476 | 0.413 | 1.73 | 0.798 |
| B8 | -0.953 | -0.985 | 0.652 | 0.605 |
| B9 | -0.855 | -1.86 | -1.23 | 0.0222 |
| B10 | -1.2 | 1.29 | -0.575 | 0.898 |
| B11 | 3.2 | 3.32 | 0.608 | -0.632 |
| B12 | 0.554 | -1.18 | -2.65 | -2.02 |
| B13 | -0.69 | 2.25 | -0.885 | 3.28 |
| B14 | 3.35 | 3.15 | 0.231 | -0.76 |
| B15 | -0.727 | -2.12 | -2.83 | 0.61 |
| B16 | -2.45 | -3.31 | -3.09 | -2.29 |
| B17 | 3.22 | 3.7 | 0.265 | -0.173 |
| B18 | 1.97 | 1.65 | -1.18 | 0.858 |
| B19 | -0.74 | -1.21 | -0.567 | -0.432 |
| B20 | -0.131 | 0.993 | -1.38 | 0.963 |
